Measured values: the supplement of paper PMC11732987, “Enantioselective OTUD7B fragment discovery through chemoproteomics screening and high-throughput optimisation” (Communications Chemistry, 2025)

Experiments:
Assay in all cases: log2 ratio of Biotin-Ahx-Ub-VS probe labelling (fragment/DMSO); higher = less target engagement (more negative = stronger competition), active = hit call of the paper (q ≤ 0.05, log2 ratio ≤ -1)
Conditions in all cases: compound concentration: 200 uM; treatment time: 3 h
USP19 = molecular target: T1, USP19 (UniProt O94966)
T1 sequence (whole entry): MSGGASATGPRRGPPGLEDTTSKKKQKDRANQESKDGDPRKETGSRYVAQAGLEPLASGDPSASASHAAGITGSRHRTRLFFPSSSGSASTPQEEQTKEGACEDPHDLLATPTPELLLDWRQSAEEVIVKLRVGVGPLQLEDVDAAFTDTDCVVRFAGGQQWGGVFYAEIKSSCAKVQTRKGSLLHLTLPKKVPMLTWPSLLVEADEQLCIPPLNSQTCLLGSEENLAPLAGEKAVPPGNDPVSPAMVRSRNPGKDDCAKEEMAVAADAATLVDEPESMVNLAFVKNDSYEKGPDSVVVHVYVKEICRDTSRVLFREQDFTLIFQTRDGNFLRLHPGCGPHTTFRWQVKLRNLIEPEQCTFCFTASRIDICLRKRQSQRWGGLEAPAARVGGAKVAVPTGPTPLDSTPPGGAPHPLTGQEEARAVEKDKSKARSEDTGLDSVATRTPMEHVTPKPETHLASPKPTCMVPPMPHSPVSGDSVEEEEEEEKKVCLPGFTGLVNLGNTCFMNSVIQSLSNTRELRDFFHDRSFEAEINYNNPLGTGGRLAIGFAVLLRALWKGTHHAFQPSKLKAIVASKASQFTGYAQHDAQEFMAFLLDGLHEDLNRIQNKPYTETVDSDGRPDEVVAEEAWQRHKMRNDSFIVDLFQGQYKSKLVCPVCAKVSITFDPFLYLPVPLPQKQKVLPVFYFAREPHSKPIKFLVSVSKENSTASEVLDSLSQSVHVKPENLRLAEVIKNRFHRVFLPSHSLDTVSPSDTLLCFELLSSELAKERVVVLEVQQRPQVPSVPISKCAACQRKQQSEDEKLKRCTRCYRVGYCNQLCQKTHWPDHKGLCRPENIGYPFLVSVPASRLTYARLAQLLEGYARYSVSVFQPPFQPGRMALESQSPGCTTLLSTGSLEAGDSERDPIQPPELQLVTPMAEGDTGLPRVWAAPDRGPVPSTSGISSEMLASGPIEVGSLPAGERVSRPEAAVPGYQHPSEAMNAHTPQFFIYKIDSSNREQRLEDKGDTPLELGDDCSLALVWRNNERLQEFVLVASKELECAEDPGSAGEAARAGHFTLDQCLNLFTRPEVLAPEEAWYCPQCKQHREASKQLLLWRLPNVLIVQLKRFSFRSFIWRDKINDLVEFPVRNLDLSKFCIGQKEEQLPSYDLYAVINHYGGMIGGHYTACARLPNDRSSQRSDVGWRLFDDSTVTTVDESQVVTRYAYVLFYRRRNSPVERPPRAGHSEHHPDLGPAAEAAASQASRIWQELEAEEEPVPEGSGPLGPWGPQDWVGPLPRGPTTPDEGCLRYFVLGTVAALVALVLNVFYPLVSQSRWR
How it was run: (§1)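 HEK293T lysate, 495 µg per sample in Tris/CHAPS/IGEPAL buffer with protease inhibitors, was treated in triplicate with fragment at 200 µM or vehicle for 3 h and then with Biotin-Ahx-Ub-VS at 0.5 µM final for 1 h. Labelled DUBs were NeutrAvidin-enriched, digested with LysC and trypsin, and run by diaPASEF LC-MS/MS. Spectronaut label-free quantities were global-median-normalised, and values are average log2 fragment/vehicle ratios by unpaired t-test on proteins with ≥2 unique peptides.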

USP24 = USP24 (UniProt Q9UPU5)
How it was run: as §1

USP25 = molecular target: T2, USP25 (UniProt Q9UHP3)
T2 sequence (whole entry): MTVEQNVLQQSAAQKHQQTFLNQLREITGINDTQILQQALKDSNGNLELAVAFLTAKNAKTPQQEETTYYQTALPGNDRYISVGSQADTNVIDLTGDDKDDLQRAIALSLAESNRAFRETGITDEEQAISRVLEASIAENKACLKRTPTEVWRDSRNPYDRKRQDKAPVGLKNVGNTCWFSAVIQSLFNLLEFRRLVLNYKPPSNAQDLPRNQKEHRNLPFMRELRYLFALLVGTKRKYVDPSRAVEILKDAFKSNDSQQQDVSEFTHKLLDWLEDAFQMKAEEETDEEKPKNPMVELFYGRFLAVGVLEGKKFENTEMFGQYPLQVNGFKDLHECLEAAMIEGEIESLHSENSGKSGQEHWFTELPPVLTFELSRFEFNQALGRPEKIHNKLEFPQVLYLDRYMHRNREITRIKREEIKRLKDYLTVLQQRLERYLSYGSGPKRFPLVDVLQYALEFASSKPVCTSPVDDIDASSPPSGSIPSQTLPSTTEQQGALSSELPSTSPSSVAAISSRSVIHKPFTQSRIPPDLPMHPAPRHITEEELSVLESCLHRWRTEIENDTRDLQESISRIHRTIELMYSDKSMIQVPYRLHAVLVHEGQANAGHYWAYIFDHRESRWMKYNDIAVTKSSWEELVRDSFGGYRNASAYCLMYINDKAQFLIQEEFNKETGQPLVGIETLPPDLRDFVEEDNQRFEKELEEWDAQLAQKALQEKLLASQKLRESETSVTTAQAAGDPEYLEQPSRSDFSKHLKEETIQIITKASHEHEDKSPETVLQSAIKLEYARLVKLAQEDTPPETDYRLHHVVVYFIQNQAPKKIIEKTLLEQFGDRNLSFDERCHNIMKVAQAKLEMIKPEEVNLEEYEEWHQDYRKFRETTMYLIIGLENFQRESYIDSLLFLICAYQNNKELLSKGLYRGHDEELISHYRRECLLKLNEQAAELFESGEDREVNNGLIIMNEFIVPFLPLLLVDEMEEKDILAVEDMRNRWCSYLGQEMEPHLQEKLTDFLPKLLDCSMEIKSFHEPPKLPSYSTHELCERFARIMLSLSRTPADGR
How it was run: as §1

USP28 = molecular target: T3, USP28 (UniProt Q96RU2)
T3 sequence (whole entry): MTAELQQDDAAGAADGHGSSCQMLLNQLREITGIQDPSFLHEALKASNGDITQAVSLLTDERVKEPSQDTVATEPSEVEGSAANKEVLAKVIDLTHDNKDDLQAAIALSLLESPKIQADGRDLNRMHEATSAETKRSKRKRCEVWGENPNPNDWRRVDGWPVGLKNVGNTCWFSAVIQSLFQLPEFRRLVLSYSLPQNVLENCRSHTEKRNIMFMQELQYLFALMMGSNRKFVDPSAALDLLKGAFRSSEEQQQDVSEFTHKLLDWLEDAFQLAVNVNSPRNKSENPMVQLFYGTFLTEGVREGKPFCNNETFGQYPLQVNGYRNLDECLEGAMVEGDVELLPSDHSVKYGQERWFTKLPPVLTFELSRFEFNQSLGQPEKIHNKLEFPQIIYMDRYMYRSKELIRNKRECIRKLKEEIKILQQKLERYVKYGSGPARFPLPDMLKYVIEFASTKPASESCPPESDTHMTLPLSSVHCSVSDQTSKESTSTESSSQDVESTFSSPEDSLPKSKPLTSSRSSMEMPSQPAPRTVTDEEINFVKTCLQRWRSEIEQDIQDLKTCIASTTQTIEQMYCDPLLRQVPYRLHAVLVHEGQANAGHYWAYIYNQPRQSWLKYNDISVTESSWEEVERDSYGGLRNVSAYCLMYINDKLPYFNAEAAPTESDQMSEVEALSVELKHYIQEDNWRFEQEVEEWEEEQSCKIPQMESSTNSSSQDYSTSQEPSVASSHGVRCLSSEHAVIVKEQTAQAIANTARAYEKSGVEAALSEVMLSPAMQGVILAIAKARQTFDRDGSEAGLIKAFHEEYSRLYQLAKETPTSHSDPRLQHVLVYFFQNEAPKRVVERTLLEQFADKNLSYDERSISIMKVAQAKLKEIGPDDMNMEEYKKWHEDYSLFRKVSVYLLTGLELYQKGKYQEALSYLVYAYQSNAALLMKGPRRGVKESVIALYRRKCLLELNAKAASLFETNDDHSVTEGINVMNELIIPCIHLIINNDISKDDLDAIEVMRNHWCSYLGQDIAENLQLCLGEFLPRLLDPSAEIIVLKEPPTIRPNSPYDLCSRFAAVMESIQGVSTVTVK
How it was run: as §1

Measured: log2 ratio of Biotin-Ahx-Ub-VS probe labelling

Chain of USP24 (Q9UPU5 whole entry): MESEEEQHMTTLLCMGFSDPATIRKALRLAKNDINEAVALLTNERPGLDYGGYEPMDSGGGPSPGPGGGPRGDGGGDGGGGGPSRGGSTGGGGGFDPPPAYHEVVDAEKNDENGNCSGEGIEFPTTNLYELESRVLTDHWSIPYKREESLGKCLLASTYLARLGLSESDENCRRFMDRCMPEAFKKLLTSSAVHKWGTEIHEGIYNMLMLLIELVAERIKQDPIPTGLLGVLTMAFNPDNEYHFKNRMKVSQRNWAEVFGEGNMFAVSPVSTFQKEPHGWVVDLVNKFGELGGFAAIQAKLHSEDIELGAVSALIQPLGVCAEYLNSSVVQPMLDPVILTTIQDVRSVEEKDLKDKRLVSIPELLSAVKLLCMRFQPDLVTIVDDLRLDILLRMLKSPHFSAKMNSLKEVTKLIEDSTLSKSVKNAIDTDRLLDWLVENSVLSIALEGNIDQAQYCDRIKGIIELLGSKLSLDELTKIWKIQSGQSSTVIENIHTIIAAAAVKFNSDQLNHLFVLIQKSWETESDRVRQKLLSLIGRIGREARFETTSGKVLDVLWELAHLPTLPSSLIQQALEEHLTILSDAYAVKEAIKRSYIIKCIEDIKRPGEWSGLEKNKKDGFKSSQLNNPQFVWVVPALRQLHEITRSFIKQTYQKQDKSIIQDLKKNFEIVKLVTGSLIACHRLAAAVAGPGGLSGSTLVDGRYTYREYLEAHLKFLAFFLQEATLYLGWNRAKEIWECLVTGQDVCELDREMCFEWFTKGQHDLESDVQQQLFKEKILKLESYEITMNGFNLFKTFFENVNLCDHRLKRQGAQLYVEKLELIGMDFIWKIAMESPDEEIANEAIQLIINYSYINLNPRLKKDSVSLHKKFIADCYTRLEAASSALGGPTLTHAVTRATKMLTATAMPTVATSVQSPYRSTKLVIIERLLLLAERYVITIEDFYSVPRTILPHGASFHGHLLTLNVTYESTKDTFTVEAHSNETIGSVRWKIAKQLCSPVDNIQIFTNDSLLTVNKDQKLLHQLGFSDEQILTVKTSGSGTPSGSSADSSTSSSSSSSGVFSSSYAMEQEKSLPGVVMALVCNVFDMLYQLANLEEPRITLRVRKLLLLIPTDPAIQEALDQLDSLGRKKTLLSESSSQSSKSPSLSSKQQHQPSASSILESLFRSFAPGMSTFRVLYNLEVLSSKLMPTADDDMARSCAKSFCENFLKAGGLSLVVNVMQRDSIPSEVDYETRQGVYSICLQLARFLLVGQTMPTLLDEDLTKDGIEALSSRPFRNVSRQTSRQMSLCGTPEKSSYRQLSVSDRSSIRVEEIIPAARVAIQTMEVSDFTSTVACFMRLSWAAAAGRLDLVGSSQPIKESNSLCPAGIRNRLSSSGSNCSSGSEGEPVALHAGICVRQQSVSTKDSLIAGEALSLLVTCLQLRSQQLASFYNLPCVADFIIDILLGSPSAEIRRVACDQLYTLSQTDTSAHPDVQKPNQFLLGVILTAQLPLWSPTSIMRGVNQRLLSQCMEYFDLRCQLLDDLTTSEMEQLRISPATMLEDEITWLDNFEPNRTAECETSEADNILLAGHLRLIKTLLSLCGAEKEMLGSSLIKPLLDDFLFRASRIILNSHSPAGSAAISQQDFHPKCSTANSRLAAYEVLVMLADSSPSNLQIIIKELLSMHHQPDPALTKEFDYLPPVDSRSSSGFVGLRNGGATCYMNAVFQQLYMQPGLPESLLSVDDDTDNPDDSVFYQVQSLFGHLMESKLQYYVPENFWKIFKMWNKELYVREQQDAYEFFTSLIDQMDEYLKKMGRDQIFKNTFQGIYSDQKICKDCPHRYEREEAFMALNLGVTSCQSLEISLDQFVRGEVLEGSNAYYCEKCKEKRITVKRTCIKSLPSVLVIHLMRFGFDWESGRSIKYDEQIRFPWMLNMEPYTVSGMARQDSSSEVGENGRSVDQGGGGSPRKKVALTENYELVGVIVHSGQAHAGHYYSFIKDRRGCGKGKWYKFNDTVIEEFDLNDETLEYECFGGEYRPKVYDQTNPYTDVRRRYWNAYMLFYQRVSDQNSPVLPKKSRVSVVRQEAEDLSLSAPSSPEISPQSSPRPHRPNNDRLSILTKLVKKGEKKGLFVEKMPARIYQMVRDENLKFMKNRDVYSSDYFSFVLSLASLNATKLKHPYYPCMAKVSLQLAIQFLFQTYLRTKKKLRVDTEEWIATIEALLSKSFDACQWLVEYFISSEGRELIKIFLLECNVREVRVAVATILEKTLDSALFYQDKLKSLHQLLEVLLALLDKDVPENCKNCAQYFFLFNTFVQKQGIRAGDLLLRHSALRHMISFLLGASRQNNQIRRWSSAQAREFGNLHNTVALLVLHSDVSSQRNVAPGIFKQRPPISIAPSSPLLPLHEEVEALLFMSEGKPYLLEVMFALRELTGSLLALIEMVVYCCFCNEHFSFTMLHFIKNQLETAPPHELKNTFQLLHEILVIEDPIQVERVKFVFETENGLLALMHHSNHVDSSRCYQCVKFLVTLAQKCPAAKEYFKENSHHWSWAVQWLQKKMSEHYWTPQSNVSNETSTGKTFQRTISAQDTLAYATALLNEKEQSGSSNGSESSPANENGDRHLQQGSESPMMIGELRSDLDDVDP

O=C(CCl)N1CCC(O)(Cc2ccc(F)cc2)C1 (centres undefined)
inactive: USP19 -0.323 | USP24 -0.262 | USP25 -0.107 | USP28 -0.353
